From PubChem BioAssay (EPA / NIEHS) come the findings set out here.

For test [1], the target named is Bile acid receptor (Homo sapiens) (UniProt Q96RI1). Briefly: ATG_IR1_CIS: Attagene CIS-FACTORIAL HepG2 Assay for human Nuclear Receptor Subfamily 1 Group H Member 4 (NR1H4), IR1 submotif (AID 2282946). Particulars: IR1 reporter transcription, actives raise or lower the signal. The gist of the method:
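Fluorescence of capillary-separated, HpaI-digested RT-PCR reporter products gave IR1-element mRNA induction in HepG2 cells 24 h after dosing. Endogenous transcription factors drove the cis-regulated reporters; activity was fitted bidirectionally against DMSO.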

Test [2] is described as follows: ATG_GRE_CIS: Attagene CIS-FACTORIAL HepG2 Assay for human Glucocorticoid Response Elements (GRE) (AID 2282947). To be noted: HepG2 GRE cis-reporter, Attagene multiplex mRNA; actives raise or lower the signal. In outline:
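Read-out: fluorescent reporter-transcript fragments separated by capillary electrophoresis after RT-PCR. Transiently transfected HepG2 cells carrying cis-element-driven reporter units were dosed for 24 h; gain or loss of signal fitted against DMSO control.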

Test [3] is described as follows: ATG_ISRE_CIS: Attagene CIS-FACTORIAL HepG2 Assay for human Interferon Regulatory Factor 1 (IRF1) binding to an Interferon-Stimulated Response Element (ISRE) (AID 2282948). Particulars: HepG2 ISRE cis-reporter (Attagene), mRNA transcription readout; actives raise or lower the signal. In outline: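 Endogenous transcription factor activity read as reporter transcript abundance via RT-PCR and capillary electrophoresis. HepG2 cells transiently transfected, 24 h chemical exposure. Gain or loss fitted against DMSO baseline.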

Test [4] can be described thus: ATG_M_32_CIS: Attagene CIS-FACTORIAL HepG2 Assay for M32 Transcription Factor (Internal Marker) (AID 2282949).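 Further: background control marker of the multiplexed CIS panel rather than a real target.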 Particulars: HepG2 Attagene cis-factorial M32 reporter, mRNA; actives raise or lower the signal. In outline:
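Using DMSO as baseline, bidirectional curve fits were applied to reporter mRNA signals. These came from transiently transfected HepG2 cells exposed for 24 h, with RNA analysed by RT-PCR, FAM primer extension, HpaI digestion and CE.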

Test [5] is described as follows: ATG_M_06_CIS: Attagene CIS-FACTORIAL HepG2 Assay for M06 Transcription Factor (Internal Marker) (AID 2282950). To be noted: HepG2 Attagene CIS-FACTORIAL M06 internal marker reporter; actives raise or lower the signal. In outline: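 One of many multiplexed endpoints: HepG2 reporter mRNA after 24 h dosing, detected by RT-PCR and capillary electrophoresis fluorescence; gain or loss of signal analysed against DMSO.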

Test [6] deals with Hepatocyte nuclear factor 6 (Homo sapiens) (UniProt Q9UBC0). Description: ATG_HNF6_CIS: Attagene CIS-FACTORIAL HepG2 Assay for human Hepatocyte Nuclear Factor 6 (HNF6) (AID 2282952). Particulars: HepG2 Attagene cis-factorial HNF6 reporter transcription; actives raise or lower the signal. In outline: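 Activity values derive from bidirectional fitting against DMSO of reporter mRNA levels, measured by capillary electrophoresis of labelled RT-PCR products from HepG2 cells exposed 24 h.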
Hepatocyte nuclear factor 6 (Homo sapiens), sequence (Q9UBC0 whole entry, looked up): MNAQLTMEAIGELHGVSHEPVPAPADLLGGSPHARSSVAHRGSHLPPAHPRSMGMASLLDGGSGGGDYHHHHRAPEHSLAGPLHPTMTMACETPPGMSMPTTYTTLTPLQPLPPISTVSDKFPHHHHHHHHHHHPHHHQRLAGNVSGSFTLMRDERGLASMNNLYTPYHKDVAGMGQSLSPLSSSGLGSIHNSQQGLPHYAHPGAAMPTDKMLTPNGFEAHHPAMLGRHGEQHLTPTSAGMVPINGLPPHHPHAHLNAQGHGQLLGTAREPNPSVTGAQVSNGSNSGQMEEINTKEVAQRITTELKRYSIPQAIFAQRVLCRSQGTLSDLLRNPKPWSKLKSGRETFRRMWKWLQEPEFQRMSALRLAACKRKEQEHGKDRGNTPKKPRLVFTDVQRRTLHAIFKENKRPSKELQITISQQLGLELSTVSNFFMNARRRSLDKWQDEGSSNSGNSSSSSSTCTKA

In test [7] the target is Heat shock factor protein 1 (Homo sapiens) (UniProt Q00613). Description: ATG_HSE_CIS: Attagene CIS-FACTORIAL HepG2 Assay for human Heat Shock Transcription Factor 1 (HSE) (AID 2282953). Particulars: HepG2 HSE cis-reporter, Attagene RNA transcription; actives raise or lower the signal. In outline: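 Using HepG2 with transfected cis-driven reporter constructs, compound effects on endogenous factor activity are scored as reporter mRNA change at 24 h. Detection: RT-PCR, HpaI digestion, capillary electrophoresis; bidirectional fitting to DMSO.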
Heat shock factor protein 1 (Homo sapiens), sequence (Q00613 whole entry, looked up): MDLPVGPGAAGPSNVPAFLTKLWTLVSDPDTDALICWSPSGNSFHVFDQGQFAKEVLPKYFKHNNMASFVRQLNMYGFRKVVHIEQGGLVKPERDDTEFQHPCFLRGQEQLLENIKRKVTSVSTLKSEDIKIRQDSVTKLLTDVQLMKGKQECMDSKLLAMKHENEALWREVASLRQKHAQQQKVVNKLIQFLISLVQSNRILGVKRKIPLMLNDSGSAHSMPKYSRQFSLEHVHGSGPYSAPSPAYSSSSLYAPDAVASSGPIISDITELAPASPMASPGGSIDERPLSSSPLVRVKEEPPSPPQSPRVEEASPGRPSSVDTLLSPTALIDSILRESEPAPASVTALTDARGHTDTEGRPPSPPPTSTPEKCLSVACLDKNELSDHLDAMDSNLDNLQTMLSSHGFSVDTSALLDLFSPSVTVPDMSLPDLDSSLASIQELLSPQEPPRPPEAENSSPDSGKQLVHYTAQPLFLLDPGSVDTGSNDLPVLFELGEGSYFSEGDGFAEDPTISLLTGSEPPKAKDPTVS

Test [8] in a line: ATG_MRE_CIS: Attagene CIS-FACTORIAL HepG2 Assay for human Metal Responsive Element (MRE) (AID 2282954). To be noted: HepG2 MRE cis-reporter transcription, Attagene multiplex; actives raise or lower the signal. The gist of the method: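 RT-PCR/capillary electrophoresis readout of reporter mRNA, 24 h post-dosing, in HepG2 cells transfected with multiplexed cis-regulated reporter constructs. Gain or loss of signal fitted bidirectionally against DMSO baseline.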

The target in test [9] is Paired box protein Pax-6 (Homo sapiens) (UniProt P26367). Description: ATG_Pax6_CIS: Attagene CIS-FACTORIAL HepG2 Assay for human Paired Box 6 (PAX6) (AID 2282956). Particulars: HepG2 CIS-FACTORIAL PAX6 reporter transcription, RNA readout; actives raise or lower the signal. In outline: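 Read-out is reporter transcript level, measured by RT-PCR with fluorescent primer extension and capillary electrophoresis after 24 h dosing of transfected HepG2 cells. Activity in either direction fitted relative to DMSO control.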
Paired box protein Pax-6 (Homo sapiens), sequence (P26367 whole entry, looked up): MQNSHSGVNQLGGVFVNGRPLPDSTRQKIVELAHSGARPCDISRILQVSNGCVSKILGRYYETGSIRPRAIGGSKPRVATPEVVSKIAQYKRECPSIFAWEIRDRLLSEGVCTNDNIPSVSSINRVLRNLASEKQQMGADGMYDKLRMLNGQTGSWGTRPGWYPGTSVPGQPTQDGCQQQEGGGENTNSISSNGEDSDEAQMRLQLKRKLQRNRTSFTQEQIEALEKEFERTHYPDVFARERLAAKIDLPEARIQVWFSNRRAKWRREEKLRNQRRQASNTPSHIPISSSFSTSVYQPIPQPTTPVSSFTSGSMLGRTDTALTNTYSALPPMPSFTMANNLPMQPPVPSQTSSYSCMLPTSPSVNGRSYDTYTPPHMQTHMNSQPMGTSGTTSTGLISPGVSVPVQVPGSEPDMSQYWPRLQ

Test [10] is described as follows: ATG_PXRE_CIS: Attagene CIS-FACTORIAL HepG2 Assay for human Pregnane X Receptor Element (PXRE) (AID 2282957). To be noted: HepG2 Attagene CIS-FACTORIAL PXRE reporter, mRNA; actives raise or lower the signal. The gist of the method: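 Fluorescent capillary electrophoresis of amplified reporter cDNA gave the signal, collected 24 h after dosing HepG2 cells that held transfected cis-element reporter constructs.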

Test [11] can be described thus: ATG_PPRE_CIS: Attagene CIS-FACTORIAL HepG2 Assay for human Peroxisome Proliferator-activated Response Element (PPRE) (AID 2282958). Particulars: HepG2 PPRE cis-element reporter, Attagene transcription factor profiling; actives raise or lower the signal. The gist of the method:
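Multiplexed reporter transcription units under cis-regulatory promoters were transfected into HepG2 cells to capture endogenous factor activity. A 24 h incubation preceded RNA isolation and fluorescent RT-PCR fragment analysis.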

The nature of test [12]: ATG_RORE_CIS: Attagene CIS-FACTORIAL HepG2 Assay for human RAR-related Orphan Receptor Element (RORE) (AID 2282959). To be noted: HepG2 Attagene cis-factorial RORE reporter, mRNA; actives raise or lower the signal. The gist of the method: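 Fluorescence intensity of reporter-specific cDNA fragments, separated by capillary electrophoresis, gives the signal. Source: HepG2 liver cells transiently transfected with cis-element reporters and exposed 24 h; DMSO-normalized bidirectional fit.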

A short description of test [13]: ATG_Sox_CIS: Attagene CIS-FACTORIAL HepG2 Assay for human SRY-box transcription factor (SOX) (AID 2282960). Particulars: HepG2 Attagene cis-factorial SOX reporter, mRNA; actives raise or lower the signal. The gist of the method:
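After 24 h of chemical treatment, transfected HepG2 reporter cells are lysed for total RNA. Transcript levels come from RT-PCR with labelled primer extension and capillary electrophoresis, analysed bidirectionally versus DMSO.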

For test [14], the target named is Transcription factor Sp1 (Homo sapiens) (UniProt P08047). Description: ATG_Sp1_CIS: Attagene CIS-FACTORIAL HepG2 Assay for human Specificity Protein 1 (Sp1) (AID 2282961). To be noted: HepG2 Sp1 cis-reporter transcription, actives raise or lower the signal. The gist of the method: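 Sp1-driven reporter mRNA, read as capillary electrophoresis fluorescence after RT-PCR, in transiently transfected HepG2 cells dosed for 24 h; signal change in either direction relative to DMSO.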
Transcription factor Sp1 (Homo sapiens), sequence (P08047 whole entry, looked up): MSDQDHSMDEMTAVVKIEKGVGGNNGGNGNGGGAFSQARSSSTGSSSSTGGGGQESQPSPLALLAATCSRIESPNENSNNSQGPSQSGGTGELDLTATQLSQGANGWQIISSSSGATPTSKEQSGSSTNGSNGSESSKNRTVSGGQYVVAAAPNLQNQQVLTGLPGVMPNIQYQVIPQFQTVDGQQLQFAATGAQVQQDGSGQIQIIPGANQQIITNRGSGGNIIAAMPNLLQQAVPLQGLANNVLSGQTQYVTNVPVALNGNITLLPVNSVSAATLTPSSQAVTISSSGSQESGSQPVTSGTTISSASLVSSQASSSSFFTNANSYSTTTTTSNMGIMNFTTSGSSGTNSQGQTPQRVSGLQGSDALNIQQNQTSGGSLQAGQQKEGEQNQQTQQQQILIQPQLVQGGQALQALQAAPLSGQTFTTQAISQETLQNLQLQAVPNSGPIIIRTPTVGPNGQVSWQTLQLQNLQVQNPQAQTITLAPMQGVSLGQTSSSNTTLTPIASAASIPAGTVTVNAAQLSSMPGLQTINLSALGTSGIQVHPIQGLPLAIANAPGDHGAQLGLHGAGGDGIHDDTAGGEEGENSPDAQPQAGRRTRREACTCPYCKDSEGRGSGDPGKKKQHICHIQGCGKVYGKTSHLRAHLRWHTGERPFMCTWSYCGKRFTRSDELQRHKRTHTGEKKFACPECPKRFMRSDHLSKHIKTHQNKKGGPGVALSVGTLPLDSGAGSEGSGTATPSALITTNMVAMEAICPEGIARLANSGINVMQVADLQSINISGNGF

The target in test [15] is Signal transducer and activator of transcription 3 (Homo sapiens) (UniProt P40763). Description: ATG_STAT3_CIS: Attagene CIS-FACTORIAL HepG2 Assay for human Signal Transducer and Activator of Transcription 3 (STAT3) (AID 2282963). Particulars: HepG2, Attagene cis-factorial STAT3 reporter transcription; actives raise or lower the signal. The gist of the method: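 Readout: fluorescent reporter mRNA fragments resolved by capillary electrophoresis. Setup: HepG2 transfected with MRTUs reporting endogenous transcription-factor activity, dosed 24 h. Gain or loss of signal fitted bidirectionally against DMSO control.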
Signal transducer and activator of transcription 3 (Homo sapiens), sequence (P40763 whole entry, looked up, the tested form may be a part): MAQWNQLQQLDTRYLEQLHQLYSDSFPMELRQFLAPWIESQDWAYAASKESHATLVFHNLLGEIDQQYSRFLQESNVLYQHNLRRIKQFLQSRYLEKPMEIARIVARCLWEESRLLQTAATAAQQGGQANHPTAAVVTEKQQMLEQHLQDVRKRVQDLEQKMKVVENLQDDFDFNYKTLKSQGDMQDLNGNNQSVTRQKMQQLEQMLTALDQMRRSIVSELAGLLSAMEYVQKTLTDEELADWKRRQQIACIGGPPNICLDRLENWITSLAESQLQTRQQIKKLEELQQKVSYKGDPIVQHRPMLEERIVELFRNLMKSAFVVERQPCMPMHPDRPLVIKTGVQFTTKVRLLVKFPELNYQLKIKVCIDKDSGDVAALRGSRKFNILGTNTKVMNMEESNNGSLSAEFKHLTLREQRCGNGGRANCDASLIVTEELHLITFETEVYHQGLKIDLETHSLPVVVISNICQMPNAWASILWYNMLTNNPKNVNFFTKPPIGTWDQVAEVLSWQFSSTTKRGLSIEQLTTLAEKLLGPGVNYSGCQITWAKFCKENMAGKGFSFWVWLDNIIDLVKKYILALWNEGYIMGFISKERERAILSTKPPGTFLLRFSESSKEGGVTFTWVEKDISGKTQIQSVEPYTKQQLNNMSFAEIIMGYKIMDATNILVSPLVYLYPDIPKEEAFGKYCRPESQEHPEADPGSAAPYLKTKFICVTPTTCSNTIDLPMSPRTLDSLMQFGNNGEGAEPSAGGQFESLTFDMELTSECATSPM

The nature of test [16]: ATG_TA_CIS: Attagene CIS-FACTORIAL HepG2 Assay for human TA Basal Promoter (AID 2282964). Particulars: HepG2 Attagene CIS-factorial TA basal promoter reporter; actives raise or lower the signal. The gist of the method:
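Transient MRTU transfection of HepG2 preceded 24 h compound exposure. Reporter mRNA levels were then read by RT-PCR with capillary electrophoresis, and this background-control endpoint was fitted bidirectionally to DMSO.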

Test [17] is described as follows: ATG_TCF_b_cat_CIS: Attagene CIS-FACTORIAL HepG2 Assay for human T-Cell-Factor with beta-catenin (TCF/b-cat) (AID 2282965). Particulars: HepG2 TCF/beta-catenin cis-reporter transcription, actives raise or lower the signal. The gist of the method: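 Cells of the HepG2 line carry transiently transfected reporter units whose promoters respond to endogenous factors. Twenty-four hours post-dosing, reporter mRNA induction is measured by fluorescent RT-PCR and capillary electrophoresis, with DMSO as baseline.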

Test [18] deals with Hypoxia-inducible factor 1-alpha (Homo sapiens) (UniProt Q16665). Description: ATG_HIF1a_CIS: Attagene CIS-FACTORIAL HepG2 Assay for human Hypoxia Inducible Factor 1 (HIF1A) (AID 2282951). To be noted: HepG2 Attagene cis-factorial HIF1a reporter transcription; actives raise or lower the signal. The gist of the method: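 In this multiplexed cell assay, HepG2 cells bearing transfected cis reporters are dosed for 24 h and reporter mRNA is read by RT-PCR plus capillary electrophoresis; signal increases and decreases are both scored against DMSO.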
Hypoxia-inducible factor 1-alpha (Homo sapiens), sequence (Q16665 whole entry, looked up): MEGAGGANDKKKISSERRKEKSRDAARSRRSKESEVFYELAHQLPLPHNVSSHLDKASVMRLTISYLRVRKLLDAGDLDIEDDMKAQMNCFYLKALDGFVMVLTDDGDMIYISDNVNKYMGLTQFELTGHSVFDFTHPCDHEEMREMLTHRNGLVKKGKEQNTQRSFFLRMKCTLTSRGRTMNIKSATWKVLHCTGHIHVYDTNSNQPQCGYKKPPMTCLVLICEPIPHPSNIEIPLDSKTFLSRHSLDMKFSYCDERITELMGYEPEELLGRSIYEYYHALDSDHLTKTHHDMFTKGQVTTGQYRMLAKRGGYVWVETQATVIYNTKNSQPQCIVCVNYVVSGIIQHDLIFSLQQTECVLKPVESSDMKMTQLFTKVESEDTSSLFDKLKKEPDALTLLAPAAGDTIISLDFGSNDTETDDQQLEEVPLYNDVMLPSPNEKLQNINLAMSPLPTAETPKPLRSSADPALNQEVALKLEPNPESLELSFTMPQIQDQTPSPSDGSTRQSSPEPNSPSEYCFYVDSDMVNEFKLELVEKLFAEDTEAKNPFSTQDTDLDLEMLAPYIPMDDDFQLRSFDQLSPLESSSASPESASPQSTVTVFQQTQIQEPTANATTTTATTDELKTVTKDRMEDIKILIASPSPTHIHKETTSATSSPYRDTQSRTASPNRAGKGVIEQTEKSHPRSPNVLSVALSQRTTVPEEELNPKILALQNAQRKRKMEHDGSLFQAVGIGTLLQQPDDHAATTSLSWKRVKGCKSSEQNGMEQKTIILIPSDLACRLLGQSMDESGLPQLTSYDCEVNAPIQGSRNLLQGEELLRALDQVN

Test [19] can be described thus: ATG_SREBP_CIS: Attagene CIS-FACTORIAL HepG2 Assay for human Sterol Regulatory Element Binding (SREBP) (AID 2282962). To be noted: HepG2 Attagene cis-factorial SREBP reporter, mRNA; actives raise or lower the signal. In outline:
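Endogenous SREBP activity read as cis-element-driven reporter transcript in transiently transfected HepG2, 24 h post-dosing; quantified via RT-PCR plus capillary electrophoresis of fluorescent fragments. Gain or loss of signal fitted relative to DMSO baseline.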

A short description of test [20]: ATG_PBREM_CIS: Attagene CIS-FACTORIAL HepG2 Assay for human Phenobarbital-responsive Enhancer Module (PBREM) (AID 2282955). To be noted: HepG2 PBREM cis-reporter, Attagene multiplexed transcription; actives raise or lower the signal. In outline: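 After a 24 h incubation with test chemical, transfected HepG2 cells yield total RNA; reporter-specific RT-PCR products are fluorescently labelled, HpaI-digested and resolved by capillary electrophoresis against ROX size standards.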

Activity calls are given as the source filed them. How the source made its calls: active means hit-call score of the fitted dose curve at least 0.9, where 1 is the maximum; inactive means score below 0.9.

Bile acid receptor (Homo sapiens), sequence (Q96RI1 whole entry, looked up): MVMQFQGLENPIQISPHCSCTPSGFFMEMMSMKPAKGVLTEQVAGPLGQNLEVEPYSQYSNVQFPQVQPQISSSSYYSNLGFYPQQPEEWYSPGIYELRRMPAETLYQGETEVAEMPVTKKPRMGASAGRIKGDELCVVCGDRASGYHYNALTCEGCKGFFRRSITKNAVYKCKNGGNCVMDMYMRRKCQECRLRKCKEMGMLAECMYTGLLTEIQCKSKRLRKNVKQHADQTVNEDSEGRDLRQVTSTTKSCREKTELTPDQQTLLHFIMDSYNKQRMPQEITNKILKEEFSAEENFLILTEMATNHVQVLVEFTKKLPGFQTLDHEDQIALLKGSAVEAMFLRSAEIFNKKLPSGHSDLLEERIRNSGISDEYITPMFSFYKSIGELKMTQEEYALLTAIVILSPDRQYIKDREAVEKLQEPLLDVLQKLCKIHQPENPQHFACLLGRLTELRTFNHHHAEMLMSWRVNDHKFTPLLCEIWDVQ

In the case of `COc1cccc(OC)c1O`, the call in test [1], in [2], in test [3], in [4], in test [5] and in test [6] was inactive. The compound was classed as inactive in test [7], in test [8], in test [9], in test [11], in test [12] and in [13]. The result in [14], in test [15], in [16] and in [17] was inactive. Further, in test [10], the AC50 is 27 µM (active).
With `CCOC(=O)[C@@H](C)Oc1ccc(Oc2nc3ccc(Cl)cc3o2)cc1`, the compound was called inactive in [1], in test [2], in test [3], in [4], in [5] and in [18]. The call in test [6], in test [7], in test [8], in test [9], in [10] and in [13] was inactive. Besides, the compound was classed as inactive in test [14], in test [19], in test [15], in [16] and in [17]. The AC50 in [11] was 100 µM (active).
`CN(C)C(=S)SC(=S)N(C)C`: the outcome in [1], in test [2], in test [3], in test [4], in [18] and in test [6] was inactive. The call in test [7], in test [20], in test [9], in test [12], in [13] and in test [14] was inactive. The result in test [19], in test [15], in test [16] and in test [17] was inactive. Further, the AC50 in test [8] is 100 µM (active); in test [10] it was 73.8 µM (active); in test [11], 46.2 µM (active).
On to `c1ccc(Oc2ccccc2)cc1`, for which the compound was called inactive in [1], in test [2], in test [3], in test [4], in [5] and in test [6]. Further, the call in test [7], in test [8], in test [9], in test [13], in [14] and in test [19] was inactive. Moreover, the call in test [15], in [16] and in test [17] was inactive. Also, in test [10], the AC50 was 25.1 µM (active).
